# Measured values reported in publication PMC5540273 (PLoS ONE, 2017).
# Assays:
# Details in all cases: concentration: 1 μM, replicates: in singlicate; n = 1
# BTK = system: BTK
# BUB1 = system: BUB1
# CAMK1B = system: CAMK1B
# CAMK1D = system: CAMK1D
# CAMK1G = system: CAMK1G
# CAMK1 = system: CAMK1
# CAMK2A = system: CAMK2A
# CAMK2B = system: CAMK2B
# CAMK2D = system: CAMK2D
# CAMK2G = system: CAMK2G
# 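Further: KINOMEscan kinase panel screen.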
SMILES,%Inh (BTK),%Inh (BUB1),%Inh (CAMK1B),%Inh (CAMK1D),%Inh (CAMK1G),%Inh (CAMK1),%Inh (CAMK2A),%Inh (CAMK2B),%Inh (CAMK2D),%Inh (CAMK2G)
COc1ccc(Nc2nccc(N3CCC(NC(=O)c4cc5ccccc5s4)C3)n2)cc1 (stereo not shown) [GSK1379738],0%,49%,0%,5%,67%,17%,0%,0%,59%,11%
CCc1ccc(-c2ccc3c(c2)-c2n[nH]cc2S(=O)(=O)N3C)cc1,0%,0%,0%,0%,0%,0%,0%,0%,21%,5%
COc1ccc(Nc2nccc(NCCNC(=O)Nc3cc(C)ccc3C)n2)cc1 [GSK1379899],0%,0%,4%,0%,0%,3%,0%,0%,0%,0%
COc1ccc(CSc2nnc(-c3ccc4ncsc4c3)o2)cc1C(F)(F)F,0%,0%,0%,23%,2%,1%,0%,0%,0%,0%
COC(=O)c1cccc(NC(=O)NC2CCN(c3ccnc(Nc4ccc(OC)cc4)n3)C2)c1 (stereo not shown) [GSK1379746],2%,75%,4%,3%,0%,0%,100%,100%,0%,0%
Cn1cncc1C(=O)NC1CCN(c2ccnc(Nc3ccc(F)cc3)n2)C1 (stereo not shown) [GSK1379717],0%,32%,0%,22%,12%,16%,0%,0%,24%,32%
Cn1cnc2c(N)ncnc21 [SKF-97623],0%,22%,41%,0%,0%,0%,0%,0%,0%,0%
Cc1ccc(-c2nc(Nc3ccncc3)c3ccccc3n2)s1 [GSK189015],0%,34%,27%,12%,2%,15%,0%,0%,12%,24%
Cc1c(Cn2c(C)c(C)n3c(=O)cc(N4CCOCC4)nc23)cccc1C(F)(F)F [GSK2328680],0%,2%,0%,5%,2%,7%,0%,0%,0%,15%
Fc1ccc(-c2nn3cccc(F)c3c2-c2ccncc2)cc1 [GW475620],0%,53%,39%,10%,40%,6%,0%,0%,6%,14%
Cc1ccccc1Cn1ccn2c(=O)cc(N3CCOCC3)nc12 [GSK2269905],0%,0%,0%,0%,3%,2%,0%,0%,20%,47%
CNc1nc(-c2ccc3c(N)n[nH]c3c2)cc(N2C[C@@H](C(=O)NC3CCCCC3)OC[C@H]2C)n1 [GSK2375584],7%,36%,0%,20%,0%,19%,0%,0%,15%,34%
Cc1cnc(N)c(/C=C/c2cncc(C(=O)NCCc3ccc(Cl)cc3Cl)c2)c1.Cl [GSK190937],1%,9%,0%,10%,7%,12%,0%,0%,6%,27%
Cc1c(Cn2c3ccccc3n3c(=O)cc(N4CCOCC4)nc23)cccc1C(F)(F)F [GSK2306394],0%,3%,13%,20%,0%,5%,0%,0%,9%,7%
c1ccc(-c2ccnc3[nH]ccc23)cc1 [SB-693578],0%,58%,11%,9%,15%,14%,0%,15%,31%,21%
CNc1nc(-c2ccc3c(N)n[nH]c3c2)cc(N2C[C@@H](C(=O)Nc3ccccc3)CC[C@H]2C)n1 [GSK2298859],0%,22%,6%,25%,6%,28%,87%,82%,21%,21%
COc1ccc2cc(-c3nc(-c4ccccc4C(C)C)[nH]c3-c3ccncc3)ccc2c1 [SB-660566],0%,89%,31%,7%,0%,7%,0%,0%,2%,4%

SMILES,%Inh (BTK),%Inh (BUB1),%Inh (CAMK1B),%Inh (CAMK1D),%Inh (CAMK1G),%Inh (CAMK1),%Inh (CAMK2A),%Inh (CAMK2B),%Inh (CAMK2D),%Inh (CAMK2G)
COc1ccc(CSc2nnc(-c3ccc4c(c3)CCO4)o2)cc1,0%,0%,0%,0%,9%,0%,0%,0%,0%,0%
COc1ccc(CSc2nnc(-c3ccc4nccn4c3)o2)cc1C(F)(F)F,15%,0%,8%,0%,22%,5%,2%,32%,11%,16%
COc1ccc(Nc2nccc(N3CCC(NC(=O)C(C)c4ccc(Cl)cc4)C3)n2)cc1 (stereo not shown) [GSK1379735],0%,17%,5%,14%,0%,9%,14%,25%,1%,15%
COc1cccc(CNC(=O)NC2CCN(c3ccnc(Nc4ccc(F)cc4)n3)C2)c1 (stereo not shown) [GSK1379723],0%,27%,23%,14%,0%,14%,0%,0%,0%,82%
Cc1ccc(NC(=O)Nc2ccccc2F)cc1-c1ccc(C(=O)Nc2ccncc2)cc1 [GSK1398477],0%,0%,59%,33%,16%,29%,0%,0%,14%,37%
Cc1ccc(NC(=O)Nc2ccccc2)cc1-c1ccc(C(=O)Nc2ccncc2)cc1 [GSK1398471],0%,0%,13%,20%,0%,15%,0%,0%,0%,9%
CCn1c(-c2ccccc2)nc2cnccc21 [SB-733416],0%,2%,44%,8%,0%,0%,0%,0%,0%,0%
COc1ccc(-c2coc3ccc(-c4nnc(C)o4)cc23)cc1,0%,0%,0%,13%,5%,0%,0%,0%,5%,0%
CC(=O)c1cccc(NC(=O)NC2CCN(c3ccnc(Nc4ccc(F)cc4)n3)C2)c1 (stereo not shown) [GSK1379710],0%,33%,39%,16%,7%,20%,0%,0%,4%,32%
CC(=O)c1c(C)c2cnc(Nc3ccn(C)n3)nc2n(C2CCCC2)c1=O,0%,2%,8%,0%,1%,0%,0%,0%,13%,9%
O=C(Nc1n[nH]c2cc(-c3ccsc3)ccc12)C1CC1 [SB-732932],10%,20%,2%,0%,23%,30%,20%,11%,12%,15%
COc1cccc(C2=C(Nc3cc(Cl)c(O)c(Cl)c3)C(=O)NC2=O)c1 [SB-390767],0%,2%,0%,16%,0%,4%,0%,0%,0%,0%
COc1cccc(NC(=O)Nc2ccc(C)c(-c3ccc(C(=O)Nc4ccncc4)cc3)c2)c1 [GSK1398474],0%,0%,0%,25%,0%,21%,0%,2%,11%,22%
Fc1ccc(-c2nc[nH]c2-c2ccncc2)cc1 [SB-217360],0%,84%,0%,10%,0%,0%,0%,0%,0%,0%
CN1c2ccc(-c3ccc(C(N)=O)cc3)cc2-c2[nH]ncc2S1(=O)=O,0%,0%,32%,10%,0%,27%,11%,7%,18%,2%
CS(=O)(=O)CCNCc1nc(-c2ccc3ncnc(Nc4ccc(OCc5ccccc5)c(Cl)c4)c3c2)cs1.Cl [GW582764],35%,62%,4%,3%,0%,9%,0%,0%,1%,18%
CNc1cc(-c2ccc3c(N)n[nH]c3c2)nc(N)n1 [GSK2224810],0%,53%,8%,23%,0%,24%,0%,13%,7%,21%
